Records with an inconclusive call do not appear. Activity calls are given as the source filed them. The call rests on the fitted dose curve; in most records, active means well fitted curve in the direction sought with a large enough effect in the repeat runs; inconclusive means weak or mixed curves; inactive means no such curve, though single readings can be large; an effect the other way counts as inactive or inconclusive.
Key:
[1] = qHTS RealTime-Glo MT Cell Viability Assay in HEK293 cells - 32 hour (AID 1224868); conditions: RealTime-Glo luminescence; series mostly up to 76.8 µM; further: top concentration of the series differs between compounds; nearly all actives have a fitted effect of over 50% in size
Procedure, shortened: (§1)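 Cells + reagent dispensed (600 cells/well, HEK293) → 5 h at 37 C/5% CO2 → 23 nL compound in DMSO pinned → 40 h at 37 C → luminescence read at 0, 8, 16, 24, 32, 40 h.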

[2] = A CellTox Green Cytotoxicity Assay to monitor cytotoxicity in HEK293 cells - 0 hour (AID 1224869); conditions: CellTox Green fluorescence; series mostly up to 76.8 µM; further: nearly all actives have a fitted effect of over 50% in size
Procedure, shortened: (§2)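 Real-time, in one plate: 600 HEK293 cells/well with dead-cell DNA dye, pinned compound after 5 h, 37 C incubation over 40 h; viable cells give no appreciable fluorescence.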

[3] = qHTS RealTime-Glo MT Cell Viability Assay in HepG2 cells - 40 hour (AID 1224870); conditions: RealTime-Glo luminescence; series mostly up to 76.8 µM; further: nearly all actives have a fitted effect of over 50% in size
Procedure, shortened: (§3)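 Real-time viability: cells seeded at 600 per well together with NanoLuc and cell-permeant prosubstrate, compounds added after 5 h incubation. Luminescence tracked at 0, 8, 16, 24, 32 and 40 h of exposure.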

[4] = A CellTox Green Cytotoxicity Assay to monitor cytotoxicity in HEK293 cells - 40 hour (AID 1224871); conditions: CellTox Green fluorescence; series mostly up to 76.8 µM; further: nearly all actives have a fitted effect of over 45% in size
Procedure, shortened: as §2

[5] = qHTS RealTime-Glo MT Cell Viability Assay in HEK293 cells - 16 hour (AID 1224872); conditions: RealTime-Glo luminescence; series mostly up to 76.8 µM; further: top concentration of the series differs between compounds; nearly all actives have a fitted effect of over 50% in size
Procedure, shortened: as §1

[6] = qHTS RealTime-Glo MT Cell Viability Assay in HepG2 cells - 8 hour (AID 1224873); conditions: RealTime-Glo luminescence; series mostly up to 76.8 µM; further: nearly all actives have a fitted effect of over 55% in size
Procedure, shortened: as §3

[7] = A CellTox Green Cytotoxicity Assay to monitor cytotoxicity in HEK293 cells - 24 hour (AID 1224875); conditions: CellTox Green fluorescence; series mostly up to 76.8 µM; further: nearly all actives have a fitted effect of over 45% in size
Procedure, shortened: as §2

[8] = A CellTox Green Cytotoxicity Assay to monitor cytotoxicity in HepG2 cells - 16 hour (AID 1224876); conditions: CellTox Green fluorescence; series mostly up to 76.8 µM; further: nearly all actives have a fitted effect of over 45% in size
Procedure, shortened: (§4)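 Cytotoxicity was tracked as dead-cell DNA fluorescence in HepG2 cells treated with test compounds at 37 C; each time-point value comes from one kinetic series spanning 0, 8, 16, 24, 32 and 40 h.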

[9] = qHTS RealTime-Glo MT Cell Viability Assay in HepG2 cells - 32 hour (AID 1224877); conditions: RealTime-Glo luminescence; series mostly up to 76.8 µM; further: nearly all actives have a fitted effect of over 55% in size
Procedure, shortened: (§5)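 Real-time, nonlytic viability: 600 HepG2 cells/well mixed with NanoLuc enzyme plus prosubstrate; 5 h settle, compound (DMSO) added by pintool; luminescence monitored over 40 h at 37 C.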

[10] = A CellTox Green Cytotoxicity Assay to monitor cytotoxicity in HepG2 cells - 24 hour (AID 1224878); conditions: CellTox Green fluorescence; series mostly up to 76.8 µM; further: nearly all actives have a fitted effect of over 45% in size
Procedure, shortened: as §4

[11] = A CellTox Green Cytotoxicity Assay to monitor cytotoxicity in HepG2 cells - 40 hour (AID 1224879); conditions: CellTox Green fluorescence; series mostly up to 76.8 µM; further: nearly all actives have a fitted effect of over 40% in size
Procedure, shortened: as §4

[12] = qHTS RealTime-Glo MT Cell Viability Assay in HEK293 cells - 0 hour (AID 1224880); conditions: RealTime-Glo luminescence; series mostly up to 76.8 µM
Procedure, shortened: (§6)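 Kinetic, non-lysing viability readout. Seed HEK293 (600/well) with reagent, incubate 5 h at 37 C/5% CO2, pin 23 nL compound in DMSO, incubate at 37 C, read luminescence at 0, 8, 16, 24, 32, 40 h.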

[13] = A CellTox Green Cytotoxicity Assay to monitor cytotoxicity in HEK293 cells - 32 hour (AID 1224881); conditions: CellTox Green fluorescence; series mostly up to 76.8 µM; further: nearly all actives have a fitted effect of over 40% in size
Procedure, shortened: as §2

[14] = A CellTox Green Cytotoxicity Assay to monitor cytotoxicity in HepG2 cells - 0 hour (AID 1224882); conditions: CellTox Green fluorescence; series mostly up to 76.8 µM; further: nearly all actives have a fitted effect of over 35% in size
Procedure, shortened: as §4

[15] = A CellTox Green Cytotoxicity Assay to monitor cytotoxicity in HepG2 cells - 32 hour (AID 1224883); conditions: CellTox Green fluorescence; series mostly up to 76.8 µM; further: nearly all actives have a fitted effect of over 50% in size
Procedure, shortened: as §4

[16] = A CellTox Green Cytotoxicity Assay to monitor cytotoxicity in HEK293 cells - 8 hour (AID 1224884); conditions: CellTox Green fluorescence; series mostly up to 76.8 µM; further: nearly all actives have a fitted effect of over 35% in size
Procedure, shortened: as §2

[17] = qHTS RealTime-Glo MT Cell Viability Assay in HepG2 cells - 16 hour (AID 1224885); conditions: RealTime-Glo luminescence; series mostly up to 76.8 µM; further: nearly all actives have a fitted effect of over 50% in size
Procedure, shortened: as §5

[18] = qHTS RealTime-Glo MT Cell Viability Assay in HEK293 cells - 24 hour (AID 1224886); conditions: RealTime-Glo luminescence; series mostly up to 76.8 µM
Procedure, shortened: as §1

[19] = qHTS RealTime-Glo MT Cell Viability Assay in HEK293 cells - 8 hour (AID 1224887); conditions: RealTime-Glo luminescence; series mostly up to 76.8 µM
Procedure, shortened: as §6

[20] = qHTS RealTime-Glo MT Cell Viability Assay in HEK293 cells - 40 hour (AID 1224874); conditions: RealTime-Glo luminescence, active compounds read low; further: nearly all actives have a fitted effect of over 50% in size
Procedure, shortened: as §6
On the % scale 0 is the no-effect control and ±100 the full control effect.

Cc1ccc(S(=O)(=O)NC(=O)NN2CC3CCCC3C2)cc1 (configuration not stated)
inactive: outcome [1] | outcome [2] | outcome [3] | Potency [4] | outcome [5] | outcome [6] | Potency [7] | Potency [8] | outcome [9] | Potency [10] | Potency [11] | Potency [12] | Potency [13] | Potency [14] | Potency [15] | Potency [16] | outcome [17] | outcome [18] | outcome [19]

Clc1ccc2c(c1)Nc1ccccc1S2
inactive: outcome [1] | outcome [2] | outcome [3] | Potency [4] | outcome [5] | outcome [6] | max response [20] -17.2% | Potency [7] | outcome [9] | Potency [10] | Potency [12] | Potency [13] | Potency [14] | Potency [15] | Potency [16] | outcome [17] | outcome [18]

CN(C)c1cc(NC(=O)CNC(C)(C)C)c(O)c2c1C[C@H]1C[C@H]3[C@H](N(C)C)C(=O)C(C(N)=O)=C(O)[C@@]3(O)C(=O)C1=C2O
inactive: outcome [1] | outcome [2] | outcome [3] | Potency [4] | outcome [5] | outcome [6] | Potency [7] | Potency [8] | outcome [9] | Potency [10] | Potency [12] | Potency [13] | Potency [14] | Potency [15] | Potency [16] | outcome [17] | outcome [18] | outcome [19]

CN1C(CCl)Nc2cc(Cl)c(S(N)(=O)=O)cc2S1(=O)=O (configuration not stated)
inactive: outcome [1] | outcome [2] | outcome [3] | Potency [4] | outcome [5] | outcome [6] | max response [20] -6.26% | Potency [7] | outcome [9] | Potency [10] | Potency [11] | Potency [12] | Potency [13] | Potency [14] | Potency [15] | Potency [16] | outcome [17] | outcome [18] | outcome [19]

Cc1cc(C)c(N)c(Cl)c1
inactive: outcome [1] | outcome [2] | outcome [3] | Potency [4] | outcome [5] | max response [20] 2.65% | Potency [7] | Potency [8] | outcome [9] | Potency [10] | Potency [11] | Potency [12] | Potency [13] | Potency [14] | Potency [15] | Potency [16] | outcome [17] | outcome [18] | outcome [19]

CCCCCCCOC(C)=O
inactive: outcome [1] | outcome [2] | outcome [3] | Potency [4] | outcome [5] | max response [20] -2.34% | Potency [7] | Potency [8] | outcome [9] | Potency [10] | Potency [11] | Potency [12] | Potency [13] | Potency [14] | Potency [15] | outcome [17] | outcome [18]

CCCCCCCCS(=O)(=O)O
inactive: outcome [1] | outcome [2] | outcome [3] | Potency [4] | outcome [5] | max response [20] -0.584% | Potency [7] | outcome [9] | Potency [10] | Potency [12] | Potency [13] | Potency [14] | Potency [15] | Potency [16] | outcome [17] | outcome [18]

Cc1ccc(Br)cc1
inactive: outcome [1] | outcome [2] | outcome [3] | Potency [4] | outcome [6] | max response [20] 0.938% | Potency [7] | Potency [8] | outcome [9] | Potency [10] | Potency [11] | Potency [12] | Potency [13] | Potency [14] | Potency [15] | Potency [16] | outcome [17] | outcome [18] | outcome [19]

CCCCCC(CC)OC(=O)CCCOc1ccc(Cl)cc1Cl (configuration not stated)
inactive: outcome [1] | outcome [2] | outcome [3] | Potency [4] | outcome [5] | Potency [7] | Potency [8] | outcome [9] | Potency [10] | Potency [12] | Potency [13] | Potency [14] | Potency [15] | Potency [16] | outcome [18] | outcome [19]

CCCCN1C(=O)c2ccccc2C1=O
inactive: outcome [1] | outcome [2] | outcome [3] | Potency [4] | outcome [5] | max response [20] -3.23% | Potency [7] | outcome [9] | Potency [12] | Potency [13] | Potency [14] | Potency [16] | outcome [17] | outcome [18] | outcome [19]

CC(C)(C)OC(=O)c1ccccc1C(=O)O
inactive: outcome [1] | outcome [2] | outcome [3] | Potency [4] | outcome [5] | max response [20] 0.795% | Potency [7] | outcome [9] | Potency [10] | Potency [11] | Potency [12] | Potency [13] | Potency [14] | Potency [15] | Potency [16] | outcome [17] | outcome [18]
